Measured values reported in PubChem BioAssay AID540364 (The Scripps Research Institute Molecular Screening Center, 2011).
Screen size: about 360,000 compounds; about 2,000 (0.56%) were called active. The sample holds actives, similar compounds and a random draw of the others, so the mix is not that of the screen. Values without a mark were called inactive.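 How the source made its calls: active means activation above the average of all compounds screened plus 3 SD, cutoff fixed separately per campaign (cut at about 7.5% in these data); inactive means the rest.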

test: GAA850 frataxin promoter reporter upregulation – cell-based, luciferase luminescence, HEK293 lucGAA850, primary screen (AID 540364); details: HEK293 lucGAA850 FXN promoter luciferase reporter, 24 h; at 6 µM; stronger effect = higher value; percent of 10 µM SAHA response;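 further: 0% = DMSO wells and 100% = 10 µM SAHA wells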

Compound | activation
CC1(c2ccc(Cl)cc2Cl)NC(=O)N(CC(=O)Nc2cccnc2Cl)C1=O (stereo not drawn) | 0.61%
CC(C)(C)C(=O)c1cnc(Nc2ccccc2)s1 | 8.7% (active)
CC1(Cc2ccccc2C#N)C(=O)Nc2ccc(-c3ccc4[nH]ccc4c3)cc21 (stereo not drawn) | -5.44%
Cc1cc(C)n2nc(C(=O)NC(C)(C)C)nc2n1 | -0.66%
COc1ccc(/C=C2\CCCC3C2=NN(C(=O)c2scnc2C)C3c2ccc(OC)cc2)cc1 (stereo not drawn) | 1.94%
COc1ccc(-c2csc(Nc3ccc(O)cc3)n2)cc1 | 8.06% (active)
O=C(CN(c1cc(C(F)(F)F)ccc1Cl)S(=O)(=O)c1ccccc1)NCc1cccnc1 | 8.32% (active)
COc1ccc(/C=C/C(=O)c2c(O)cc(OC)cc2OC)cc1 | 1.23%
CCOC(=O)C1=C(CC)Nc2ccccc2N=C1NC(=O)c1cccc(S(=O)(=O)N2CCCC2)c1 | -2.08%
O=C(COc1ccc(Cl)cc1)NCCS(=O)(=O)N1CCN(c2ccc(F)cc2)CC1 | -2.02%
Cc1ccccc1Nc1c([N+](=O)[O-])ccc2nonc12 | 8.33% (active)
COc1ccc2c(c1)C(=C(C#N)C#N)C(=O)N2CCc1ccccc1 | 1.6%
CCCCCOc1ccc(CSC2=NCCN2)cc1[N+](=O)[O-] | 8.36% (active)
Cc1ccc(Nc2nc(-c3ccc(O)cc3O)cs2)nc1 | 2.15%
COC(=O)CSc1snnc1-c1ccc(Cl)c(Cl)c1 | 2.88%
O=C(CC1NCCc2ccccc21)Nc1cccc(Cl)c1 (stereo not drawn) | 7.89% (active)
Cn1nnnc1SCc1cc(=O)[nH]c2ccccc12 | 0.27%
CCCS(=O)(=O)N1CCC(C(=O)NCCCN(C)Cc2ccccc2)CC1 | -0.04%
CS(=O)(=O)c1ccc2nnn(OCC(=O)Nc3cccc(C#N)c3)c2c1 | -0.17%
COc1ccc(C2Nc3ccccc3C(=O)N2c2ccc(Cl)cc2)cc1Cn1cc([N+](=O)[O-])cn1 (stereo not drawn) | 10.7% (active)

Compound | activation
O=C(Nc1ccc(F)cc1)c1cc2c(s1)CCCC2 | 2.99%
OC(c1ccccc1)c1nc(/C=C/c2ccc(C(F)(F)F)cc2)cs1 (stereo not drawn) | 1%
CCN(CCN(C)C)C(=O)c1ccc2nc(C)c(N(C)C(=O)CCc3ccccc3)n2c1 | 0.72%
O=C(N/N=C\c1cc2c(cc1Cl)OCO2)c1ccc(Br)s1 | 1.53%
COc1ccccc1N1CCN(C(=O)C(=O)N/N=C/c2ccccc2F)CC1 | -1.01%
COc1ccc(NS(=O)(=O)c2ccc3oc(SCC(N)=O)nc3c2)cc1 | -1.75%
CCN(CC)CCN1C(=O)C2C(C(=O)Nc3ccc(Br)cc3)C3C=CC2(O3)C1C(=O)NC1CCCCC1 (stereo not drawn) | -1.41%
CC(C)(C)NC(=O)C(c1ccco1)N(Cc1ccc2c(c1)OCO2)C(=O)Cn1nnc2ccccc21 (stereo not drawn) | -3.64%
CCOC(=O)c1nn(-c2cccc(C)c2)cc1C(=O)c1ccccc1 | 6.71%
COc1ccc(CCNCC(O)Cn2ccc3ccccc32)cc1OC (stereo not drawn) | 0.29%
CCC1C(=O)c2ccccc2N(C)C1=O (stereo not drawn) | 0.11%
Cc1ccc(NC(=O)c2ccc(Oc3ncccn3)cc2)cc1 | 3.47%
Cc1ccc(-n2nc(N)c3c(=O)oc(N(C)C)nc32)cc1 | -0.82%
O=C(NCCN1CCOCC1)c1ccccc1N1C(=O)[C@@H]2Cc3c([nH]c4ccccc34)C(c3cccc(Cl)c3)N2C1=O (stereo partly drawn) | -10.6%
CN(C)[C@@H]1C(=O)C(C(N)=O)=C(O)[C@@]2(O)C(=O)C3=C(O)c4c(O)ccc(Cl)c4[C@@H](O)[C@H]3C[C@@H]12 | 13.6% (active)
CC(C)(C)c1ccc(C(=O)NCc2ccco2)cc1 | 8.75% (active)
COc1ccc(N(CC(=O)N2CCCCCC2)S(=O)(=O)c2ccccc2)cc1 | -0.03%
CCc1nnc(NC(=O)CSc2nnnn2-c2cccc(C(C)=O)c2)s1 | 0.27%
Cc1ccsc1C(=O)NCCc1ccco1 | 2.23%
O=C(N/N=C/c1ccco1)c1ccc(NC(=O)C2CC2)cc1 | 1.23%

Compound | activation
CCCN(CCC)CCNC(=O)c1cc2c(C)nc3ccccc3c2o1 | -0.61%
COc1ccc(CN2CCCC(C(=O)c3ccc(Cl)cc3)C2)cc1Cn1cncn1 (stereo not drawn) | 1.04%
N#Cc1c(N)nc2c3c(sc(=N)c2c1N)NC(=O)CC3c1ccccc1Cl (stereo not drawn) | 9.37% (active)
CN(C(=O)CN1CCN(c2cc(-c3ccc(OCc4ccccc4)cc3)ncn2)CC1)c1ccccc1 | -2.58%
COc1ccc(C2NC(=O)C(=O)/C2=C(\O)c2ccc(Cl)cc2)cc1OC (stereo not drawn) | -0.36%
Cc1cccc([C@@H]2[C@@H]3C(=O)N(Cc4ccccc4)C(=O)[C@@H]3[C@]3(C)C(=O)N(c4ccc(Br)cc4)C(=O)N23)c1 | 4.94%
O=C(CC1NCCNC1=O)Nc1cc(Cl)cc(Cl)c1 (stereo not drawn) | 1.12%
CCOC(=O)c1ccc(-c2ccc3ncnc(N(C)Cc4sccc4C)c3c2)o1 | 4.4%
COc1ccc(CCNS(=O)(=O)c2cc3c(cc2C)NC(=O)CO3)cc1OC | -0.37%
Cc1ccc(CN(C(=O)c2sc3ccccc3c2Cl)C2CCS(=O)(=O)C2)cc1 (stereo not drawn) | 1.1%
CN1C(=O)/C(=C\c2cc(Br)cs2)c2ccccc21 | 9.69% (active)
Cc1ccc(S(=O)(=O)N(CCc2ccccc2)c2ccc3c(c2)C2CC3CCN2C(=O)OCc2ccccc2)cc1 (stereo not drawn) | 0.17%
CC1CCC2(CC1)NC(=O)N(Cc1nnc(-c3cccs3)o1)C2=O (stereo not drawn) | 1.39%
CC(C)c1ccc(NS(=O)(=O)c2cn(C)c(=O)n(C)c2=O)cc1 | 14.8% (active)
Fc1ccccc1/C=N/Nc1cc(N2CCCCC2)ncn1 | 8.75% (active)
COc1ccccc1-c1nc(C(F)(F)F)c(OC)o1 | 0.69%
Cc1cc(=O)oc(C)c1C(=O)NCCN(C)Cc1ccccc1 | 1.1%
CC1=C(C(=O)N2CCOCC2)CC(CC(=O)NCc2cccc3ccccc23)C(=O)N1CCC1=CCCCC1 (stereo not drawn) | -1.16%
